The list is not random: actives were taken first. Their share in the collection is about 5.9%.
Gal4-VP16 FLuc: Gal4-VP16 reporter inhibition counter-screen; Drosophila S2 Gal4-VP16 UAS-luciferase, luminescence, 20 h; Potency, µM (doses to about 53.6 µM), usual class: inhibitors; 310,000 compounds, 3.5% hits;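 further: Gal4-VP16 expression switched on by copper sulfate through the metallothionein promoter; nearly all actives have a fitted effect of over 50% in size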
RORg inh: blocks mouse ROR gamma transcriptional activity | P51450 | Drosophila S2 Gal4-RORgamma UAS-luciferase reporter, 20 h | Potency, µM (highest dose often 53.6 µM), hits mostly inhibitors | 310,000 compounds, 5.4% hits; further: nearly all actives have a fitted effect of over 60% in size
Target sequence (P51450 whole entry, looked up, the tested form may be a part): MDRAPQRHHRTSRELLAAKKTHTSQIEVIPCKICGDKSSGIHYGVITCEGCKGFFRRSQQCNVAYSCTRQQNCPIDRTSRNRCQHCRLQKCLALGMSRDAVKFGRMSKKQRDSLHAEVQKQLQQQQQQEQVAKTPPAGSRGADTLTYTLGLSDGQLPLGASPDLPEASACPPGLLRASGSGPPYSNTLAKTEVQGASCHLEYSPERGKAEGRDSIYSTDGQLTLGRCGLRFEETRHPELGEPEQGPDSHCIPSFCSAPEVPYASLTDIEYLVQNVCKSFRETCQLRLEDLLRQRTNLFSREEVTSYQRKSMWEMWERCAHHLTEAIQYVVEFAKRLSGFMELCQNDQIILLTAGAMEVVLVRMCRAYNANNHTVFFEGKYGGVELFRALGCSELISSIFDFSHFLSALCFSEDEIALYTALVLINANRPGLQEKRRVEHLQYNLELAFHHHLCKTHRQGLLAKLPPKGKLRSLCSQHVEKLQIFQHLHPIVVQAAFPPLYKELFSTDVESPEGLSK
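Drosophila Schneider cells stably carrying a metallothionein-driven Gal4 DBD–ROR gamma fusion and a UAS-Photinus luciferase reporter were exposed to compound for 1 hr, then induced with copper sulfate (700 uM final) for 20 hr at ambient temperature before luminescence reading.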
GLP-1R inv ag: GLP-1 receptor (human) inverse agonism; P43220; HEK293 GLP-1R CRE-luciferase, luminescence, 24 h; GLP-1R form is constitutively active; Potency, µM (series often up to 38.3 µM), most hits filed as inhibitors; 410,000 compounds, 1.6% hits; AID 624417; further: nearly all actives have a fitted effect of over 55% in size
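Inverse agonism was detected as reduced cAMP-driven luciferase luminescence after 24 h compound treatment. The cells were HEK293 clones expressing constitutively active human GLP-1R with the reporter. Reporter-only and GPR119 cell lines served as counterscreen controls.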
GLP-1R agonist: agonists of human GLP-1 receptor. Potency, µM (top dose mostly 45.6 µM), hits mostly activators. P43220. 380,000 compounds, 0.007% hits. AID 624172. HEK293 GLP-1R CRE-luciferase, luminescence, 4-6 h; cells express a hypersensitive GLP-1R form
GLP1R cytotox: cytotoxic in the GLP-1 receptor inverse agonist counter-screen; HEK293 cAMP-luciferase reporter cells, luminescence, 24 h; Potency, µM (series often up to 38.3 µM), actives largely listed as inhibitors; 410,000 compounds, 0.13% hits; AID 624418;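 further: loss of luciferase light is scored as toxicity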
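Cells in DMEM/10% Nu serum/1% pen-strep, 1536-well format. Pre-incubated 12 h, dosed with 23 nL compound, incubated a further 24 h. Luciferase detection, 12 min at room temp, luminescence.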
A number is an active result; i = inactive; ? = inconclusive; nt = not tested or not shown; [ ] = another dose, or the depositor's remark. The call rests on the fitted dose curve; in most records, active means well fitted curve in the direction sought with a large enough effect; inconclusive means small, poorly fitted or top-dose-only effect, or another doubt; inactive means no such curve, though single readings can be large; an effect the other way counts as inactive or inconclusive.

SMILES | Gal4-VP16 FLuc | RORg inh | GLP-1R inv ag | GLP-1R agonist | GLP1R cytotox
O=C(Nc1ncc(Cc2cc(Cl)ccc2Cl)s1)c1ccc([N+](=O)[O-])cc1 | 4.47µM | 1µM | i | i | i
Cc1c(CCOC(=O)C2C3CC4CC(C3)CC2C4)sc[n+]1CC(=O)c1ccc(Br)cc1 (stereo not given) | i | i | 11µM | i | ?
CC(=O)Nc1cccc(NC(=O)c2cc3c(=O)n4cccc(C)c4nc3n2C)c1 | nt | nt | i | nt | i
S=C1NC2=C(CCC/C2=C\c2ccccc2)C(c2ccccc2)N1 (stereo not given) | 8.9µM | 3.5µM | i | i | i
COc1cc(/C=N/NC(N)=S)ccc1OCc1ccc(C)cc1 | 8.9µM | 7.1µM | ? | i | 13µM
COc1cccc(CNc2cccc3cccnc23)c1O | nt | i[0.365 µM] | i | i | i
O=C1CSc2ccc(C(=O)Nc3cccc(S(=O)(=O)Nc4ccc(Br)cc4)c3)cc2N1 | 10µM | 16µM | ? | i | ?
Cc1noc(C)c1-c1ccc2ncnc(NCc3cccn3C)c2c1 | i | i | nt | nt | nt
O=C(N/N=C/c1ccc2c(c1)OCO2)c1ccc(NC(=O)c2ccc(F)cc2)cc1 | i | 10µM | ? | i | i
CCc1cccc(NC(=O)Cn2c(=O)n(CCC(=O)NCc3ccccc3Cl)c(=O)c3sccc32)c1 | nt | nt | i | nt | i
Cc1c(CCOC(=O)c2ccc(Cl)cc2Cl)sc[n+]1CC(=O)c1ccc(Br)cc1 | nt | nt | 10µM | i | ?
S=C(Nc1ccc(Oc2ccccc2)cc1)N(CCCN1CCOCC1)Cc1ccccn1 | i | 14µM | i | i | i
CC1Cc2ccccc2N1S(=O)(=O)c1nnc(NC(=O)c2ccccc2Br)s1 (stereo not given) | nt | nt | 10µM | nt | i
CC(C)c1ccc(/C=N/NC(=O)c2ccccn2)cc1 | ? | 11µM | ? | i | i
Cc1nc2cccnc2n1-c1cccc(C(=O)NCc2cccc(Cl)c2)c1 | nt | nt | i | nt | i
CCCC(=O)NC(=S)Nc1ccc(S(=O)(=O)N2CCc3ccccc32)cc1 | nt | nt | 8.9µM | i | i
CC12C=C(/C=C/CCc3ccco3)C(C)(C1)C(CCc1ccco1)CC2=O (stereo not given) | i[10 µM] | i[10 µM] | nt | nt | nt
C(=N\Nc1ncnc2ccccc12)/c1ccccc1 | 1µM | 2.51µM | ? | i | ?
CC1CCCCC1NC(=O)NC(=O)CCl (stereo not given) | 6.3µM | 5µM | ? | i | i
CCN(CC)C(=S)SCC(=O)Nc1ccc(S(N)(=O)=O)cc1 | i | i | i | i | i
COc1ccccc1/C=C1\SC(=S)N(CCC(=O)N2CCCCC2CCO)C1=O (stereo not given) | i | ? | ? | i | ?
COC(=O)c1sccc1NC(=O)Nc1cccc(C)c1 | i | i | i | i | i
C=C(C)C1CCC(C)=C1COC(=O)Nc1ccccc1 (stereo not given) | i | i | 8.9µM | i | i
Cc1ccc(C2=NN3C(C2)c2ccccc2OC32C(=O)Nc3ccccc32)cc1 (stereo not given) | ? | 12.6µM | ? | i | i
C=CCC(C)(O)C(=O)OCC (stereo not given) | i | i | nt | nt | nt
SMILES | Gal4-VP16 FLuc | RORg inh | GLP-1R inv ag | GLP-1R agonist | GLP1R cytotox
O=C(NC1=NCCS1)C12CC3CC(CC(C3)C1)C2 | 22.4µM | 7.08µM | ? | i | i
c1ccc(-c2ccc(-c3ccccc3)[nH]2)cc1 | nt | nt | ? | i | i
Cc1n[nH]c(C)c1S(=O)(=O)N(CC(=O)Nc1ccc(C(F)(F)F)cc1)c1ccc(C(C)C)cc1 | nt | nt | 10µM | nt | i
Cc1cccc(C(=O)Nc2ccc(C(=O)/C=C/c3ccncc3)cc2)c1 | 13µM | ? | i | i | i
CCOc1ccc2oc(=O)cc(CN3CCN(c4cc(C)ccc4C)CC3)c2c1 | nt | nt | i | nt | i
COc1cc(-c2cc(OC)c3c(C)oc(C)c3c(=O)c2)ccc1OC(=O)c1cccc(C)c1 | nt | nt | i | nt | i
C=CCN(CC=C)C(=S)NC(=O)/C=C/c1ccc(C)cc1 | ? | 6.3µM | i | i | i
CCN(C(=O)Cn1cnc2c1c(=O)n(C)c(=O)n2C)c1ccccc1C | nt | nt | i | nt | i
COc1cc(OC)cc(C(=O)Nc2nnc(NC(=S)Nc3ccccc3)s2)c1 | ? | 0.63µM | i | i | i
CC(C)OC(=O)NC(c1ccccc1)C(Cl)(Cl)Cl (stereo not given) | i | i | 11µM | i | i
Cc1cc(NC(=O)c2ccc(C)s2)n(-c2nc3ccccc3[nH]2)n1 | i | i | ? | i | ?
c1csc(C2CCCN2c2nc3nonc3nc2NC2CC2)n1 (stereo not given) | 10µM | 5µM | i[7.66 µM] | i | i[7.66 µM]
CCOc1ccc(C2C(C#N)=C(N)SC(N)=C2C#N)c(OCC)c1 | ? | 12.6µM | i | i | i
CN(C)c1nc(N)nc(CSc2ncc(Cl)cc2Cl)n1 | i | 12.6µM | i | i | i
O=C(Nc1ccc(NC(=O)c2ccc3c(c2)OCCO3)cc1)c1ccccc1 | i | ? | i | i | i
CC1CCC(C(C)C)C(OC(=O)COC(=O)c2cccn2C)C1 (stereo not given) | i | i[10 µM] | 10µM | i | i
CCCCN(CC)CCCNC(=O)c1ccc2c(c1)NC(=O)CN2C | nt | nt | i | nt | i
Cc1nnc(NC(=O)c2ccc(N3CCCC3=O)cc2)s1 | nt | nt | i | i | i
COc1ccccc1N1C(=O)c2ccc(C(=O)Nc3ccc(F)cc3)cc2C1=O | 16µM | i | i | i | i
COc1ccc2c(c1)CC(C(=O)NCc1ccc(F)cc1)CO2 (stereo not given) | nt | nt | ? | nt | i
CC(=O)Nc1ccc(S(=O)(=O)Oc2ccc(N3C(=O)C4CCCCC4C3=O)cc2)cc1 (stereo not given) | 13µM | ? | i | i | i
Cc1ccc(NC(=S)NCc2ccccc2)cc1C | nt | nt | ? | i | i
COc1ccc(-c2ccnc3c2c(=O)n(C)c(=O)n3C)cc1OC | nt | nt | i | i | i
Cc1nn(C)c(C(=O)NNC(=S)NC2CCCCC2)c1Br | ? | ? | i | i | i
O=C(N/N=C/CCc1ccccc1)c1ccc(CN2c3cccc4cccc(c34)S2(=O)=O)cc1 | ? | 11µM | i | i | i
SMILES | Gal4-VP16 FLuc | RORg inh | GLP-1R inv ag | GLP-1R agonist | GLP1R cytotox
CCCn1nc(C(=O)N2CCc3ccccc32)c2ccccc2c1=O | nt | nt | ? | i | i
CC1(C(=O)NCCc2ccccc2)Cc2c(-c3ccc4c(c3)OCO4)ccnc2O1 (stereo not given) | nt | nt | ? | i | i
CCn1c(SCC(=O)Nc2nc(-c3ccccc3)cs2)nnc1-c1ccccc1 | i | i | 10µM | i | i
Cc1c(C(=O)N(C)c2cccc(C(F)(F)F)c2)sc2nc3n(c(=O)c12)CCCCC3 | nt | nt | i | nt | i
C[C@@H]1NC(=O)[C@@H](C)COC(=O)[C@H](C)NC(=O)[C@@H](C)COC1=O | i[10 µM] | i[10 µM] | nt | nt | nt
O=C(/C=C/c1ccc(O)c(O)c1)OCCc1ccccc1 | 10µM | ? | ? | i | i
Nc1nnc(SCC(=O)Nc2sc3c(c2C(=O)c2ccccc2)CCCC3)s1 | ? | 22µM | ? | i | i
Cc1csc(/C(=N\O)c2csc(C)n2)n1 | 4.5µM | 2.8µM | i | i | i
Cc1ccc(Oc2c(C(F)(F)F)oc3c(CN4CCC(C)CC4)c(O)ccc3c2=O)cc1 | nt | nt | i | nt | i

Bioassay records from PubChem.
